How the values were obtained:
Test in all cases: log2 ratio of Biotin-Ahx-Ub-VS probe labelling (fragment/DMSO); higher = less target engagement (more negative = stronger competition), active = hit call of the paper (q ≤ 0.05, log2 ratio ≤ -1)
Conditions in all cases: compound concentration: 200 uM; treatment time: 3 h
USP34 = USP34 (UniProt Q70CQ2)
Procedure, shortened: (§1)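 Global-median-normalised Spectronaut label-free quantities were compared by unpaired t-test, and values are average log2 ratios of fragment over vehicle. Only proteins with ≥2 unique peptides were used. HEK293T lysate (495 µg per sample) was treated in triplicate with fragment at 200 µM or vehicle for 3 h and then with Biotin-Ahx-Ub-VS at 0.5 µM final for 1 h. Labelled DUBs were then NeutrAvidin-enriched, digested with LysC and trypsin, and run by diaPASEF LC-MS/MS.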

USP36 = molecular target: T1, USP36 (UniProt Q9P275)
T1 sequence (whole entry): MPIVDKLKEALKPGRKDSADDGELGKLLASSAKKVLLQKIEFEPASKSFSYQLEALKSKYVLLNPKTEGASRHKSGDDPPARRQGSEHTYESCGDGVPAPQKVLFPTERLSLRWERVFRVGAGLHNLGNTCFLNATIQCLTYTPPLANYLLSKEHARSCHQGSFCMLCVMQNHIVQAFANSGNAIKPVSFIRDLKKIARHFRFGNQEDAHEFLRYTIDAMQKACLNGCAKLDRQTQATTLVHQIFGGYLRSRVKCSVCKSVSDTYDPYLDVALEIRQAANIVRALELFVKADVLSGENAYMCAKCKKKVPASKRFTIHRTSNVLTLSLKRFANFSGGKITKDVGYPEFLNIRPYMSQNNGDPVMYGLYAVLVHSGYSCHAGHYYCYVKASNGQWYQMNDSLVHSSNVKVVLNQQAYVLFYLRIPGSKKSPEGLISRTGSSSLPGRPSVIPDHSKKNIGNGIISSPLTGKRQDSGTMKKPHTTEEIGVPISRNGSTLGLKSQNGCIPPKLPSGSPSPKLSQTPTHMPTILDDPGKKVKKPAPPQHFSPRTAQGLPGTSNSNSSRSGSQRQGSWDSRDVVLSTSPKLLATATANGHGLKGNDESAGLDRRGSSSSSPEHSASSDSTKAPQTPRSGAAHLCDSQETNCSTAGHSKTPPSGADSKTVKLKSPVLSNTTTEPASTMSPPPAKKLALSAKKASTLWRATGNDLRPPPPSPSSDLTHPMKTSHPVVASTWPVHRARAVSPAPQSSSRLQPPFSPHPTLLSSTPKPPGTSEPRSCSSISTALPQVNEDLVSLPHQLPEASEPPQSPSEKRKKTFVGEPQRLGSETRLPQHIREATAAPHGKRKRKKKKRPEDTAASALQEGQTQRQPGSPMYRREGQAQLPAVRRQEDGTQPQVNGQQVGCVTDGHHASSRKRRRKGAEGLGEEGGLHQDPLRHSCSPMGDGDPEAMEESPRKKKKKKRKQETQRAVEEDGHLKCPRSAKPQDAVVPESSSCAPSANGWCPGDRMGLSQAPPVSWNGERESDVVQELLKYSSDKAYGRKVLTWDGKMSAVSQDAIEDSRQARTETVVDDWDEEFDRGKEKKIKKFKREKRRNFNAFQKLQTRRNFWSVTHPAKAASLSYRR
Procedure, shortened: as §1

USP38 = molecular target: T2, USP38 (UniProt Q8NB14)
T2 sequence (whole entry): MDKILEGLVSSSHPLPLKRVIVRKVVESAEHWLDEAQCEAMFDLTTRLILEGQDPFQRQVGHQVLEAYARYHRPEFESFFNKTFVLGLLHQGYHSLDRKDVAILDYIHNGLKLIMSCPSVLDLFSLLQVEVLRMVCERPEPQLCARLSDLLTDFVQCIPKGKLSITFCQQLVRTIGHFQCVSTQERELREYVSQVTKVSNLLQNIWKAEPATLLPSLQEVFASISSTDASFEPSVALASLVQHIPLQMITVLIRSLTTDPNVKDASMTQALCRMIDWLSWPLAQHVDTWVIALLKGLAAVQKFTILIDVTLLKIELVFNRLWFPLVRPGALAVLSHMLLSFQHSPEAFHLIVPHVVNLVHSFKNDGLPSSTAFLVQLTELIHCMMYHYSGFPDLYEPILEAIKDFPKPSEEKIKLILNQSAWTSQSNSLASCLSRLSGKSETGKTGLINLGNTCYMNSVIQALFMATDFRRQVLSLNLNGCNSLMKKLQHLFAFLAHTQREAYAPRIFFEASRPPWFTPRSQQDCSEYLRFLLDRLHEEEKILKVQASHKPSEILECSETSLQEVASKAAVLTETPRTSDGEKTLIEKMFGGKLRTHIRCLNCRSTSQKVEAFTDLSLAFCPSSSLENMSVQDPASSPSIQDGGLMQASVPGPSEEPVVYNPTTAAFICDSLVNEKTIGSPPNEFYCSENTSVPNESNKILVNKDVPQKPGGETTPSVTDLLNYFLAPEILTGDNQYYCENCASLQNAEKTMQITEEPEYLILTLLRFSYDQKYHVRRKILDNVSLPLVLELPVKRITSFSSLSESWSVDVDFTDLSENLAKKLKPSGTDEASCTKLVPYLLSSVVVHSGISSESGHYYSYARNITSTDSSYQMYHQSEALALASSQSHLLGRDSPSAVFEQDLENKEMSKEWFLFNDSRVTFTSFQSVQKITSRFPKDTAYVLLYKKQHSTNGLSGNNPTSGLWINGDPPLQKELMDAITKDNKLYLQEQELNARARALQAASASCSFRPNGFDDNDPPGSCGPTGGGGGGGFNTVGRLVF
Procedure, shortened: as §1

USP39 = molecular target: T3, USP39 (UniProt Q53GS9)
T3 sequence (whole entry): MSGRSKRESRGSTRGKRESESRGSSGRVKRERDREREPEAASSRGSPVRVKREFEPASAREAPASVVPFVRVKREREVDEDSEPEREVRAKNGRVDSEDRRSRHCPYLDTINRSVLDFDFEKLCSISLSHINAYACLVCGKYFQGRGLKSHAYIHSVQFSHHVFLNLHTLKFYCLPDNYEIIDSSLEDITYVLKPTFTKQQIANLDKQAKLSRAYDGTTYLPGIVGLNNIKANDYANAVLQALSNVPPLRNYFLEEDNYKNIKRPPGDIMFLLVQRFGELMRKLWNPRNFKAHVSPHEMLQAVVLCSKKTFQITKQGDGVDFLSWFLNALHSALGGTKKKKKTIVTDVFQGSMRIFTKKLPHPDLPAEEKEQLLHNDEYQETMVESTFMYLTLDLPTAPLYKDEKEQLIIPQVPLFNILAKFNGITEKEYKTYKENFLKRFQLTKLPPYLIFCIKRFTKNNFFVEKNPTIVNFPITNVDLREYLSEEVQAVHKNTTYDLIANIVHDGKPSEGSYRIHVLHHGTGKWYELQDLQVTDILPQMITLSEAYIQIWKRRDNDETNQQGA
Procedure, shortened: as §1

USP4 = molecular target: T4, USP4 (UniProt Q13107)
T4 sequence (whole entry): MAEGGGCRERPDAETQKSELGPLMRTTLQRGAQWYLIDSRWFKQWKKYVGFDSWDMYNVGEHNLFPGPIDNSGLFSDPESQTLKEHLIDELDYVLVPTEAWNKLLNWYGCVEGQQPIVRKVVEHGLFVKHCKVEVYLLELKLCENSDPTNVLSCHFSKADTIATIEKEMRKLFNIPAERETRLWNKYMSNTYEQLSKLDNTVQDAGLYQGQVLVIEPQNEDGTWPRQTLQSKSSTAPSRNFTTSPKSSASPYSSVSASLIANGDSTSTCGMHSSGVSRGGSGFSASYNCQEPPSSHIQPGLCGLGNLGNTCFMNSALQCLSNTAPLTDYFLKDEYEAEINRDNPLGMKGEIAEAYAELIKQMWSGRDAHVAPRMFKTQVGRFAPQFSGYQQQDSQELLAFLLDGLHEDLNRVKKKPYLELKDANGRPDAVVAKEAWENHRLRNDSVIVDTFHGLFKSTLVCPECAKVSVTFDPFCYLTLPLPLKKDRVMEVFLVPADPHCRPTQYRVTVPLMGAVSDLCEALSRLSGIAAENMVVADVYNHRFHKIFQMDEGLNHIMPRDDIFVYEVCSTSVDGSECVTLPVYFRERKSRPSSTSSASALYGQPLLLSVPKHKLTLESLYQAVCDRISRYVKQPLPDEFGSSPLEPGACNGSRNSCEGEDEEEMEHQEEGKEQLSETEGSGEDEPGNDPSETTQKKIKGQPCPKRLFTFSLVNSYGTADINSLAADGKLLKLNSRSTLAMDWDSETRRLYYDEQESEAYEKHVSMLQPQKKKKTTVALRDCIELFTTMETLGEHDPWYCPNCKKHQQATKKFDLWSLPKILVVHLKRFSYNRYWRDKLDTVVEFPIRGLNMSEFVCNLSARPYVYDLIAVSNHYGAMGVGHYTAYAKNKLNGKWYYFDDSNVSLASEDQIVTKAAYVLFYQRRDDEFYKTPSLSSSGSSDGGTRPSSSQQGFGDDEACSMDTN
Procedure, shortened: as §1

Measured: log2 ratio of Biotin-Ahx-Ub-VS probe labelling

Chain of USP34 (Q70CQ2 whole entry, the tested form may be a part): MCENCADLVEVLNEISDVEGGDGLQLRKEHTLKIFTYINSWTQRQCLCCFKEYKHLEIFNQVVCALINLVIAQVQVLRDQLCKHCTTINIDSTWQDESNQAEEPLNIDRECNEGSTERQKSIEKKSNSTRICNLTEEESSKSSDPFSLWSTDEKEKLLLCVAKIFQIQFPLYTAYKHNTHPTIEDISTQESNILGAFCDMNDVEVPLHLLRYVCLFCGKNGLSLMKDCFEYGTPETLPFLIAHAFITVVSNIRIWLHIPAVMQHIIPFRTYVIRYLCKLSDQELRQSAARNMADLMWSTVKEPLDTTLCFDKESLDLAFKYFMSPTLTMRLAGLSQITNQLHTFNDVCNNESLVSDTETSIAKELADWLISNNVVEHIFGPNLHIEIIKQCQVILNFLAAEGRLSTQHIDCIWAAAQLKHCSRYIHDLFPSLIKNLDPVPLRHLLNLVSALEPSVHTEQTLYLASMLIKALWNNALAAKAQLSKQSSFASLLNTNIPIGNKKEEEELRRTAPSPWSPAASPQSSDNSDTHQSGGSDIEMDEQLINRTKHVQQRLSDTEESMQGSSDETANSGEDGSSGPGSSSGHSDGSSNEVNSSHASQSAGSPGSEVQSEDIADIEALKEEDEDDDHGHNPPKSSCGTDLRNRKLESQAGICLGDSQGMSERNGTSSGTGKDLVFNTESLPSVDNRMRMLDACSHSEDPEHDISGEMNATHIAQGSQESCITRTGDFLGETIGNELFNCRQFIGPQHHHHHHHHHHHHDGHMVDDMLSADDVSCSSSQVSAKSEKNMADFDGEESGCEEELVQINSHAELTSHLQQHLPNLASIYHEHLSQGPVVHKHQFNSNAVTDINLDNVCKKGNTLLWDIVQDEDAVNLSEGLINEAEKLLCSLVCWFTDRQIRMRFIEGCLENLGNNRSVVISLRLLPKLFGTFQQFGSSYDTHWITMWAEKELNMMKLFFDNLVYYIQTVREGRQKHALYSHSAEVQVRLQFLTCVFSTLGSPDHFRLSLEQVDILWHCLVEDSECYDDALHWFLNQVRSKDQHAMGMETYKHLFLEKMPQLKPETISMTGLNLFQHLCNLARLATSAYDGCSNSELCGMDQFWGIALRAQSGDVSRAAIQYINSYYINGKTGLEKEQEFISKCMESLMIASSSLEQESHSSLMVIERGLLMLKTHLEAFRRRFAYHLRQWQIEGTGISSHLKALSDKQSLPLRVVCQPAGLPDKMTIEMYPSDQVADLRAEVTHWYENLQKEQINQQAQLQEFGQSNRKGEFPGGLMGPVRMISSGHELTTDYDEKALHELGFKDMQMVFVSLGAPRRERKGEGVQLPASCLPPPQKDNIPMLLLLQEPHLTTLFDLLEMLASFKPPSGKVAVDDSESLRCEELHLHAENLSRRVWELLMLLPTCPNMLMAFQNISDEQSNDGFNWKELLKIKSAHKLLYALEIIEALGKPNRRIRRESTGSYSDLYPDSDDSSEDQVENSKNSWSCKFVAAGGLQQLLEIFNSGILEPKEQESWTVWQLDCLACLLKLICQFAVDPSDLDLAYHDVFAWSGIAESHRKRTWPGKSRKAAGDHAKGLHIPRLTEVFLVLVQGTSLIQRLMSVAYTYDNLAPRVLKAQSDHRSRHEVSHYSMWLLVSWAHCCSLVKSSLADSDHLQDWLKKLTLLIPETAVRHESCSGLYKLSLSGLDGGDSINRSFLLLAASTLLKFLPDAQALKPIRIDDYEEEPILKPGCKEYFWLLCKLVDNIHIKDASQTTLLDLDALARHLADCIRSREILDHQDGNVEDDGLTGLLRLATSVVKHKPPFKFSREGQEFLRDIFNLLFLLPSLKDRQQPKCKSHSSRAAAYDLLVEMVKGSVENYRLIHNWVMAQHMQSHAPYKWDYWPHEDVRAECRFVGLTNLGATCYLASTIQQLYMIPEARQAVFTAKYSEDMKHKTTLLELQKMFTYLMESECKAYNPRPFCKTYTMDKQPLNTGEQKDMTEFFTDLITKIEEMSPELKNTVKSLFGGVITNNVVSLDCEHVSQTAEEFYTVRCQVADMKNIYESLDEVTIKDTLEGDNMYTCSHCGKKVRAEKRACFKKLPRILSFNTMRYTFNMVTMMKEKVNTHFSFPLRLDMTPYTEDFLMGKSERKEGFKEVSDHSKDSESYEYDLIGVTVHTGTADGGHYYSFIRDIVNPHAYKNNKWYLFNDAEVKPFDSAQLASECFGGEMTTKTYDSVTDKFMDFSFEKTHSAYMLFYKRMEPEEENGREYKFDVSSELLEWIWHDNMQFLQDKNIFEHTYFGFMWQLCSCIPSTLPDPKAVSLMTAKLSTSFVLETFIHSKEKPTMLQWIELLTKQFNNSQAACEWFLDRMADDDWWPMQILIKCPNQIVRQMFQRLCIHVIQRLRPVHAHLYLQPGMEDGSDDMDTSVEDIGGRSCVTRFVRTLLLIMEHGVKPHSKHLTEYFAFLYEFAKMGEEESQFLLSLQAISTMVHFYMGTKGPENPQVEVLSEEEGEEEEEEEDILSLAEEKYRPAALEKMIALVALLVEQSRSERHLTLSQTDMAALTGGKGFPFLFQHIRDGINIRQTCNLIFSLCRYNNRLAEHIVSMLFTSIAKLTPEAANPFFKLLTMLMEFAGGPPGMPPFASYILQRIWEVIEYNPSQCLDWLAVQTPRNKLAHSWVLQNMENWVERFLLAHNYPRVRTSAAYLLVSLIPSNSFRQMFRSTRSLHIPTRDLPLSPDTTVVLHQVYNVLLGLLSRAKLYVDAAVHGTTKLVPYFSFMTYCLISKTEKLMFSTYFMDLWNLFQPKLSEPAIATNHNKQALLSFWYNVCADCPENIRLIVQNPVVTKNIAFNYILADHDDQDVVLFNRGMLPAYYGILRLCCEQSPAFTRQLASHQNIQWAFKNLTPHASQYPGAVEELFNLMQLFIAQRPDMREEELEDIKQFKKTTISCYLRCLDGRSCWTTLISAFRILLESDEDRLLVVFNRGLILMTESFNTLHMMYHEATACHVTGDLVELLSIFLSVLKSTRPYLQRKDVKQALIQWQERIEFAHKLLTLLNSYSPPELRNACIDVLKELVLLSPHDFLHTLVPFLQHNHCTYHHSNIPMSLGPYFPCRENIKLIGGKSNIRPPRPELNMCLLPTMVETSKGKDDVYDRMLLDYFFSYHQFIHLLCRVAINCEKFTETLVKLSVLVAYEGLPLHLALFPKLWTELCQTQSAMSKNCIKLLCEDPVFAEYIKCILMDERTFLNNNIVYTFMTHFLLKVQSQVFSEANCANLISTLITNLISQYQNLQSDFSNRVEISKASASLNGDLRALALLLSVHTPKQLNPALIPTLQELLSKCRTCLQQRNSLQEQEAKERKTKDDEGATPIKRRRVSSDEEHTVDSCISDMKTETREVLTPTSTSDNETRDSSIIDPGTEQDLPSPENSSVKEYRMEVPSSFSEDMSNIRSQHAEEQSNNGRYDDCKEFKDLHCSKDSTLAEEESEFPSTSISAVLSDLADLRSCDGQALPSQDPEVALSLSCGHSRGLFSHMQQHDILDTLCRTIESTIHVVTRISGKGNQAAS

Cc1ccc(CNC(=O)CCl)nc1C.Cl
inactive: USP34 -0.103 | USP36 0.158 | USP38 0.0543 | USP39 0.0861 | USP4 0.0382

Source: the supplement of paper PMC11732987, “Enantioselective OTUD7B fragment discovery through chemoproteomics screening and high-throughput optimisation” (Communications Chemistry, 2025)
